Bioassay records from PubChem BioAssay.
Shown are actives, neighbours in structure and some others; about 5.1% of the full set was active somewhere.
Tau fibril ThT – tau fibrillization inhibition (ThT binding). AID 1460. P10636. recombinant tau K18 P301L, heparin-induced fibrillization, ThT fluorescence. actives 2.1% (n = 270,000). Potency, µM (doses to about 57.4 µM), for inactives: at the highest dose activity, negative = inhibition, hits mostly inhibitors; further: potency means the concentration at half of the fitted maximal effect; nearly all actives have a fitted effect of over 55% in size
Target sequence (P10636 561-689 P618L limits assumed): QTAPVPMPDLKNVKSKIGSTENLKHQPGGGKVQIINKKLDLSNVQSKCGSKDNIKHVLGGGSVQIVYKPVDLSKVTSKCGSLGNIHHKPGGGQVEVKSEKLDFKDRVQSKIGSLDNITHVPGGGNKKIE
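Heparin-induced (20 uM) aggregation of recombinant human K18 P301L tau, 15 uM unlabeled with 0.24 uM labeled, pH 7 acetate buffer, 6 hr at 37 C with compound. Fibrils quantified by 30 uM ThT fluorescence after 1 hr ambient incubation.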
PNC assembly inh – inhibitors of perinucleolar compartment assembly; AID 2417; activity change (PNC), negative = inhibition, % at 10 µM; actives 3.1% (n = 140,000); PC3M PTB-GFP, PNC prevalence imaging, 16 h; hits give low values;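 active means readout at or below -70, meaning at least 70% loss of cells showing the perinucleolar compartment, a nuclear body marking cancer cells; inconclusive means readout between -30 and a set limit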;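 further: plate controls were DMSO wells for no effect and camptothecin positive control wells for full effect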
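Compounds are pinned in duplicate onto adhered PC3M cells stably expressing GFP-tagged PTB and incubated 16 h at 37 C. Cells are then fixed, nuclei stained with Hoechst, and PNC-positive cells counted.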
NPSR antagonist – neuropeptide S receptor (human) antagonism, cAMP; Q6W5P4; CHO-NPSR cells, cAMP TR-FRET, antagonist mode; Potency, µM (top dose mostly 38.3 µM), for inactives: at the top dose activity change, negative = inhibition, most hits filed as inhibitors; actives 1% (n = 220,000); further: potency means the concentration at half of the fitted maximal effect; nearly all actives have a fitted effect of over 50% in size
Target sequence (Q6W5P4 whole entry, looked up): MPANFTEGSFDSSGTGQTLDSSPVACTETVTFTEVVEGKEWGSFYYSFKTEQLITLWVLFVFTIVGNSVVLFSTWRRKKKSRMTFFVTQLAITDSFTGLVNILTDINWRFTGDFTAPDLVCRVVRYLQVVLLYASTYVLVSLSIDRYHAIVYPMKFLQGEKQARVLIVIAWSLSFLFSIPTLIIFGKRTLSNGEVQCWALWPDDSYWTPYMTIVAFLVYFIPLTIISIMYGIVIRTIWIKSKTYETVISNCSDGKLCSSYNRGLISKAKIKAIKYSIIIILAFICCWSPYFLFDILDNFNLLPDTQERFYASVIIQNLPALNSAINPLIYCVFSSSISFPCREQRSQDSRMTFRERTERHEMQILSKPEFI
KDM4E inh – blocks human JMJD2E demethylase activity; B2RXH2; JMJD2E catalytic domain, FDH-coupled NADH fluorescence (FDH is formaldehyde dehydrogenase); Potency, µM (highest dose often 57.1 µM), inactives show top-dose activity change, negative = inhibition, most hits filed as inhibitors; actives 1.6% (n = 230,000); AID 2147; active means well fitted inhibition curve with a large enough effect, not every such curve was filed as active; inconclusive means small, poorly fitted or top-dose-only effect, or another doubt; inactive means no such curve, though single readings can be large or run the other way;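 further: potency means the concentration at half of the fitted maximal effect; 0% = wells with enzyme and -100% = buffer wells without enzyme; nearly all actives have a fitted effect of over 50% in size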
Tau fluor counter – counter-screen for tau fibril formation inhibitors | actives 0.93% (n = 280,000) | tau K18 P301L Alexa594 fluorescence, heparin fibrillization | Potency, µM (top dose mostly 57.7 µM), without a hit: at the top dose activity change, negative = decrease; further: potency means the concentration at half of the fitted maximal effect; nearly all actives have a fitted effect of over 55% in size
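Human tau K18 P301L (15 uM unlabeled, 0.24 uM Alexa 594-labeled) in 100 mM sodium acetate pH 7 with 20 uM heparin, 6 hr at 37 C. ThT 30 uM added, 1 hr ambient; Alexa 594 FP and total fluorescence read at 555/632 nm.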
Tau FP inhib – inhibitors of human tau fibril formation; K18 P301L tau heparin fibrillization, Alexa594 FP, 6 h; Potency, µM (highest dose often 57.7 µM), inactives show at the top dose activity, negative = inhibition, most hits filed as inhibitors; actives 0.39% (n = 280,000); AID 1468; further: potency means the concentration at half of the fitted maximal effect; nearly all actives have a fitted effect of over 55% in size
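Heparin (20 uM) drove fibril formation of recombinant tau K18 P301L, 15 uM unlabeled with 0.24 uM Alexa 594 label, for 6 hr at 37 C in 100 mM sodium acetate pH 7. Fluorescence polarization (555/632 nm) read 1 hr after 30 uM ThT.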
* = called active by the depositor; ! = not active in a repeat; [ ] = dose if it differs, or a comment. Unless noted, the call rests on the fitted dose curve; in most records, active means well fitted curve in the direction sought with a large enough effect; inconclusive means small, poorly fitted or top-dose-only effect, or another doubt; inactive means no such curve, though single readings can be large; an effect the other way counts as inactive or inconclusive. Unless noted, on the % scale 0 is the no-effect control and ±100 the full control effect.

What do the screens show for `Cc1ccc(S(=O)(=O)Cc2ccc(C(=O)N3CCCC3)o2)cc1`?
Tau fibril ThT: -6.5%; PNC assembly inh: -86.6*; NPSR antagonist: -7.9%[46.1 µM]; KDM4E inh: -2.1%; Tau fluor counter: -3.5%; Tau FP inhib: -0.3%

Results for Cc1sc2ncnc(N/N=C/c3ccccc3O)c2c1C ?
Tau fibril ThT: inconclusive; PNC assembly inh: inconclusive; NPSR antagonist: -7.6%; KDM4E inh: 25.1µM*; Tau fluor counter: inconclusive; Tau FP inhib: inconclusive

Results for CCc1ccc(C2CC(=O)c3c([nH]c(C(=O)OC4CCCC4)c3C)C2)cc1 (stereo unspecified) ?
Tau fibril ThT: -4.4%; Tau fluor counter: -12.5%; Tau FP inhib: -14.7%

What do the screens show for `O=C(Cc1ccc2c(c1)OCCO2)c1c(O)cc(O)cc1O`?
Tau fibril ThT: -14.2%; PNC assembly inh: 1.5; NPSR antagonist: -20.8%[46.1 µM]; KDM4E inh: -6.5%; Tau fluor counter: -28.8%; Tau FP inhib: 7.9%

How did CNc1ccc(Br)cc(C(=O)/C=C/c2ccc(Cl)cc2Cl)c1=O do in these assays?
Tau fibril ThT: 10µM*; NPSR antagonist: inconclusive; KDM4E inh: inconclusive; Tau fluor counter: inconclusive; Tau FP inhib: inconclusive

How did O=C1c2cccc3c([N+](=O)[O-])ccc(c23)C(=O)N1Cc1cccnc1 do in these assays?
Tau fibril ThT: inconclusive; NPSR antagonist: -49.4%; KDM4E inh: inconclusive; Tau fluor counter: inconclusive; Tau FP inhib: 13.2%

How did CC(=O)N1CCCc2cc(S(=O)(=O)NCc3ccccc3Cl)ccc21 do in these assays?
Tau fibril ThT: 5.4%; Tau fluor counter: -3.0%; Tau FP inhib: -0.4%

What do the screens show for `COc1ccc(C2CC(=O)C3=C(C2)Nc2ncnn2C3c2ccccc2)cc1` (stereo unspecified)?
Tau fibril ThT: 3.8%; PNC assembly inh: -107.1*; NPSR antagonist: inconclusive; KDM4E inh: -6.7%; Tau fluor counter: -0.5%; Tau FP inhib: 1.2%

What do the screens show for `COc1ccc2c(c1)CCc1cc(C(=O)N3CCN(c4ccc(N5CCOCC5)nn4)CC3)sc1-2`?
Tau fibril ThT: 8.91µM*; PNC assembly inh: 9.4; NPSR antagonist: -12.1%[46.1 µM]; KDM4E inh: inconclusive; Tau fluor counter: -23.7%; Tau FP inhib: inconclusive

What do the screens show for `Nc1ccc(C(=O)O)c(O)c1`?
Tau fibril ThT: inconclusive; PNC assembly inh: inconclusive; NPSR antagonist: 10.9%; KDM4E inh: 7.08µM*!; Tau fluor counter: inconclusive; Tau FP inhib: -4.4%

Results for c1ccc(Nc2c(-c3c[nH]c4ccccc34)nc3ccccn23)cc1 ?
Tau fibril ThT: inconclusive; Tau fluor counter: 12.6µM*[quencher]; Tau FP inhib: inconclusive

How did CC(C)(C)C(=O)Nc1sc(-c2ccccc2)cc1C(=O)O do in these assays?
Tau fibril ThT: -14.2%; NPSR antagonist: 12.6µM*; KDM4E inh: inconclusive; Tau fluor counter: -7.2%; Tau FP inhib: 15.2%

What do the screens show for `CCOC(=O)CS(=O)(=O)c1nc(-c2ccc(F)cc2)cc(C(F)(F)F)n1`?
Tau fibril ThT: 16.3%; PNC assembly inh: 24.5; NPSR antagonist: inconclusive; KDM4E inh: inconclusive; Tau fluor counter: 13.9%; Tau FP inhib: -4.2%

What do the screens show for `COCCCNC(=O)c1cc2c(=O)oc3ccc(C)cc3c2s1`?
Tau fibril ThT: -7.4%; Tau fluor counter: -10.3%; Tau FP inhib: -7.9%

How did COc1cccc(Cn2c(SCC(=O)N(C)c3ccccc3)nc3ccccc32)c1 do in these assays?
Tau fibril ThT: inconclusive; Tau fluor counter: -11.4%; Tau FP inhib: -8.1%

How did Cc1ccc(S(=O)(=O)Nc2c(C)nn(C)c2C)cc1 do in these assays?
Tau fibril ThT: -8.2%; PNC assembly inh: inconclusive; NPSR antagonist: -3.2%[46.1 µM]; KDM4E inh: 5.2%; Tau fluor counter: -11.7%; Tau FP inhib: -6.0%

What do the screens show for `N=C(N)SCc1ncccc1O`?
Tau fibril ThT: inconclusive; NPSR antagonist: -13.4%; KDM4E inh: -22.2%; Tau fluor counter: -11.3%; Tau FP inhib: -1.8%

How did CCCCCSc1nc2sc3c(c2c(=O)n1-c1ccccc1)CCN(C(C)=O)C3 do in these assays?
Tau fibril ThT: inconclusive; Tau fluor counter: -9.6%; Tau FP inhib: inconclusive

Results for O=C(NCC1CCCO1)C1CCC(=O)N1CCc1ccccc1 (stereo unspecified) ?
Tau fibril ThT: -4.9%; PNC assembly inh: -102.1*; NPSR antagonist: -9.6%[46.1 µM]; KDM4E inh: -8.8%; Tau fluor counter: -3.3%; Tau FP inhib: -7.4%

Results for CCCN(CCC)c1ccc(CC(=O)NC(C)Cc2ccccc2)cc1 (stereo unspecified) ?
Tau fibril ThT: -9.5%; PNC assembly inh: 3.2; NPSR antagonist: inconclusive; KDM4E inh: 2.1%; Tau fluor counter: -14.0%; Tau FP inhib: 11.4%

How did CN(C)c1ccc(Nc2nc3ccccc3n3nnnc23)cc1 do in these assays?
Tau fibril ThT: 7.94µM*; Tau fluor counter: 11.2µM*[quencher]; Tau FP inhib: 12.9%

What do the screens show for `C=CCOc1ccc2c(c1)C(=NO)c1cc(OCC=C)ccc1-2`?
Tau fibril ThT: 7.94µM*; PNC assembly inh: -13.4; NPSR antagonist: -19.3%[46.1 µM]; KDM4E inh: -1.2%; Tau fluor counter: inconclusive; Tau FP inhib: inconclusive

How did Cc1ccccc1NC(=O)C1CCN(S(=O)(=O)c2ccccc2)CC1 do in these assays?
Tau fibril ThT: 8.3%; Tau fluor counter: 10.2%; Tau FP inhib: 7.0%

Results for CC(C)(C)OC(=O)N1CCC(c2c(C(=O)NCc3ccco3)cnn2-c2ccccc2)CC1 ?
Tau fibril ThT: -6.1%; Tau fluor counter: -12.3%; Tau FP inhib: 7.0%

What do the screens show for `CCCn1c(/N=C/c2c[nH]c3ccccc23)nc2ccccc21`?
Tau fibril ThT: -6.6%; PNC assembly inh: 31.4; NPSR antagonist: -9.6%[46.1 µM]; KDM4E inh: -1.0%; Tau fluor counter: inconclusive; Tau FP inhib: inconclusive

What do the screens show for `COc1ccc2c(c1)-c1nc(NC(=O)c3ccc(Cl)cc3)sc1CC2`?
Tau fibril ThT: -4.4%; Tau fluor counter: -15.9%; Tau FP inhib: -15.7%

How did Cc1cccc(C(=O)NCC(=O)OCc2cc(=O)n3nc(C4CC4)sc3n2)c1 do in these assays?
Tau fibril ThT: -9.7%; Tau fluor counter: -0.2%; Tau FP inhib: -1.2%
